Reference: PubChem BioAssay (Tox21)
Results filed as inconclusive are left out. Activity calls are given as the source filed them. Unless noted, calls come from the whole dose curve; as a rule, active = well fitted curve in the direction sought with a large enough effect in the repeat runs; inconclusive = weak or mixed curves; inactive = no such curve, though single readings can be large; an effect the other way counts as inactive or inconclusive.

Assays:
[1] = qHTS assay for small molecules that induce genotoxicity in human embryonic kidney cells expressing luciferase-tagged ATAD5 (AID 651632); note: nearly all actives have a fitted effect of over 15% in size
How it was run: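 ATAD5-luc HEK293T, 2,000 cells/well; cpd or DMSO pin-transferred; 16 hr, 37C/5% CO2; Amplite 30 min RT; luminescence.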

[2] = qHTS assay for small molecule agonists of the p53 signaling pathway - cell viability (AID 651633; calls by dose curve;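 note: p53RE-bla HCT reporter cells with a stable beta-lactamase p53 reporter; series mostly up to about 83 µM; nearly all actives have a fitted effect of over 30% in size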)
How it was run: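 p53RE-bla cells were treated with compound for 16 hours at 37 C. Cytotoxicity was then measured as CellTiter-Glo luminescence after 30 min at room temperature.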

[3] = qHTS assay for small molecules that induce genotoxicity in human embryonic kidney cells expressing luciferase-tagged ATAD5 - cell viability (AID 651634; calls by dose curve; note: nearly all actives have a fitted effect of over 25% in size)
How it was run: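 Fluorescence from CellTiter-Fluor, reporting protease activity within live cells, served as the viability read-out. HEK293T cells carrying luciferase-tagged ATAD5 had been treated with compound for 15.5 hr at 37C.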

[4] = qHTS assay for small molecule disruptors of the mitochondrial membrane potential - cell viability (AID 720634; calls by dose curve;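 note: human HepG2 liver cancer cells; series mostly up to about 83 µM; nearly all actives have a fitted effect of over 20% in size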)
How it was run: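 Cells: HepG2, 2,000/well, attached overnight. Compound 1 hr, 37 C/5% CO2. +m-MPI dye, +CellTiter-Glo 30 min RT. Readout: luminescence (ATP).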

[5] = qHTS assay to test for compound auto fluorescence at 590 nm (red) in HepG2 cells (AID 720674)
How it was run: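 Fluorescence at 590 nm emission following 540 nm excitation was recorded from HepG2 wells one hour after compound transfer, with DMSO-only wells as vehicle and Rose Bengal sodium equivalency as the scale.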

[6] = qHTS assay to test for compound auto fluorescence at 535 nm (green) in HepG2 cells (AID 720675)
[7] = qHTS assay to test for compound auto fluorescence at 460 nm (blue) in HEK293 cells (AID 720678)
How it was run: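 Triamterene serves as the blue fluorophore standard. Compound signal at 405/460 nm is read in HEK293 wells (2,000 cells, 10% dialyzed FBS) after overnight treatment at 37C.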

[8] = qHTS assay to test for compound auto fluorescence at 535 nm (green) in HEK293 cells (AID 720680)
[9] = qHTS assay to test for compound auto fluorescence at 460 nm (blue) in HEK293 cell free culture (AID 720681)
How it was run: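 Compounds were added to cell-free DMEM with 10% FBS and fluorescence read directly. The blue channel used 405 nm excitation and 460 nm emission, with triamterene as the reference fluorophore.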

[10] = qHTS assay to test for compound auto fluorescence at 535 nm (green) in HEK293 cell free culture (AID 720682)
How it was run: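 Intrinsic compound fluorescence is measured in culture medium containing 10% FBS, with excitation at 485 nm and detection at 535 nm, referenced to fluorescein.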

[11] = qHTS assay to test for compound auto fluorescence at 590 nm (red) in HEK293 cell free culture (AID 720683)
How it was run: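 Cell-free wells of DMEM with 10% FBS received compound, and intrinsic fluorescence was read at excitation/emission 540/590 nm. Values expressed as equivalence to Rose Bengal sodium.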

[12] = qHTS assay to test for compound auto fluorescence at 590 nm (red) in HepG2 cell free culture (AID 720684)
How it was run: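 Compounds are added to culture medium (MEM, 10% FBS) lacking cells, then fluorescence is read at excitation 540 nm, emission 590 nm, with Rose Bengal sodium as the equivalency standard.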

[13] = qHTS assay to test for compound auto fluorescence at 460 nm (blue) in HepG2 cell free culture (AID 720685)
How it was run: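 Compound (23 nL) or DMSO pinned into cell-free MEM with 10% FBS; blue fluorescence read at 405/460 nm excitation/emission, expressed as auto-fluorescence equivalency to triamterene.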

[14] = qHTS assay to test for compound auto fluorescence at 535 nm (green) in HepG2 cell free culture (AID 720686)
[15] = molecular target: Glucocorticoid receptor (Homo sapiens) (UniProt P04150); test: qHTS assay to identify small molecule agonists of the glucocorticoid receptor (GR) signaling pathway (AID 720691; active = well fitted activation curve with a large enough effect in the signal ratio in the repeat runs, not every such curve was filed as active; the % refers to the signal ratio)
Chain of Glucocorticoid receptor (Homo sapiens) (P04150 whole entry, looked up): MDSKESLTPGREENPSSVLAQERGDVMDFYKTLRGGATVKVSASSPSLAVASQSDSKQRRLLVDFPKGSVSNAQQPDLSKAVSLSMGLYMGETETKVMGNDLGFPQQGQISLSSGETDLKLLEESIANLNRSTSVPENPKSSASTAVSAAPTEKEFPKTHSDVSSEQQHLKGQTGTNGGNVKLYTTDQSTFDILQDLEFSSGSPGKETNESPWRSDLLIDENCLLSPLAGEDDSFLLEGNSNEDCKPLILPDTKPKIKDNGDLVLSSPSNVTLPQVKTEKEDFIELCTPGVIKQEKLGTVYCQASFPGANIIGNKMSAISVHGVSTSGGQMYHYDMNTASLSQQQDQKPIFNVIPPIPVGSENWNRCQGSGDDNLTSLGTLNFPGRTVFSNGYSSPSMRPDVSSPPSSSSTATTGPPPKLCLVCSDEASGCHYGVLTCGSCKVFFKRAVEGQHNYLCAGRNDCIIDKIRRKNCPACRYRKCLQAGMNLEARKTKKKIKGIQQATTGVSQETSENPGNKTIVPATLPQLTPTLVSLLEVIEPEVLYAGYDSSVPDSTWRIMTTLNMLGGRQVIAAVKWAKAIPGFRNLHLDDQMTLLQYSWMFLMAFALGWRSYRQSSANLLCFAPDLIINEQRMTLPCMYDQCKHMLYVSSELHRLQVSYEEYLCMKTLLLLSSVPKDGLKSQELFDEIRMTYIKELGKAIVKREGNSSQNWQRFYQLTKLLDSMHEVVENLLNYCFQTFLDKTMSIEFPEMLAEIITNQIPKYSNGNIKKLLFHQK
How it was run: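 Fluorescence intensity from LiveBLAzer B/G FRET substrate (2 h, room temperature) reports beta-lactamase expression driven by the glucocorticoid response element in GR-bla HeLa cells after 18 h compound exposure at 37 C.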

[16] = molecular target: Glucocorticoid receptor (Homo sapiens) (UniProt P04150); test: qHTS assay to identify small molecule antagonists of the glucocorticoid receptor (GR) signaling pathway (AID 720692; active = well fitted inhibition curve with a large enough effect in the signal ratio in the repeat runs, not every such curve was filed as active; the % refers to the signal ratio)
How it was run: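 HeLa GR-bla cells; cmpd + dex 5 nM final, 18 h 37 C; LiveBLAzer B/G FRET substrate 2 h RT; fluorescence intensity read. Antagonist mode, qHTS.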

[17] = qHTS assay for small molecule disruptors of the mitochondrial membrane potential (AID 720635)
How it was run: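 HepG2 cells exposed to compound 1 hr at 37C, then Mito-MPS dye 30 min. Ratio read of aggregate (540/590 nm) versus monomer (490/535 nm) fluorescence.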

[18] = qHTS assay to test for compound auto fluorescence at 590 nm (red) in HEK293 cells (AID 720679)
How it was run: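 We plated HEK293 cells in 10% dialyzed FBS medium, let them adhere for 4-5 hr, then added 23 nL compound. Overnight at 37C and 5% CO2 preceded fluorescence measurement at 540/590nm.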

[19] = qHTS assay to test for compound auto fluorescence at 460 nm (blue) in HepG2 cells (AID 720687)
How it was run: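 HepG2 cells in MEM with 10% FBS, attached overnight at 37 C, were exposed to compound or DMSO for 1 hr at 37 C, 5% CO2. Blue fluorescence was read at 405/460 nm, with triamterene as reference fluorophore.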
% is set by controls: 0 for no effect and ±100 for the full control effect.

CCOC(=O)CS
inactive: Potency [1] | Potency [2] | Potency [3] | Potency [4] | outcome [5] | outcome [6] | outcome [7] | outcome [8] | outcome [9] | outcome [10] | outcome [11] | outcome [12] | outcome [13] | outcome [14] | Potency [15] | Potency [16]

CN1[C@@H]2CC[C@H]1CC(OC(=O)c1c[nH]c3ccccc13)C2 (stereo partly specified)
inactive: Potency [1] | Potency [2] | Potency [3] | Potency [4] | Potency [17] | outcome [5] | outcome [6] | outcome [7] | outcome [18] | outcome [8] | outcome [10] | outcome [11] | outcome [12] | outcome [13] | outcome [14] | outcome [19]

O=c1oc2c(O)c(O)cc3c(=O)oc4c(O)c(O)cc1c4c23
inactive: Potency [1] | Potency [2] | Potency [3] | Potency [4] | Potency [17] | outcome [5] | outcome [6] | outcome [7] | outcome [8] | outcome [9] | outcome [10] | outcome [11] | outcome [12] | outcome [13] | outcome [14] | Potency [15] | Potency [16]

CC(=O)N(CC(O)CN(C(C)=O)c1c(I)c(C(=O)NCC(O)CO)c(I)c(C(=O)NCC(O)CO)c1I)c1c(I)c(C(=O)NCC(O)CO)c(I)c(C(=O)NCC(O)CO)c1I (stereo unspecified)
inactive: Potency [1] | Potency [2] | Potency [3] | Potency [4] | Potency [17] | fluorescence, relative to Rose Bengal [5] 0.142% [at 18.6 µM] | fluorescence, % of fluorescein control [6] 0.0792% [at 18.6 µM] | fluorescence, % of triamterene [7] 0.0832% [at 18.6 µM] | fluorescence, % of fluorescein [8] -0.0222% [at 18.6 µM] | fluorescence, % of fluorescent control [9] 0.0333% [at 18.6 µM] | activity change [10] -0.0739% [at 18.6 µM] | fluorescence, % of fluorescent control [11] -0.132% [at 18.6 µM] | fluorescence, % of Rose Bengal [12] 0.365% [at 18.6 µM] | fluorescence, % of fluorescent control [13] -0.0088% [at 18.6 µM] | fluorescence, % of fluorescein control [14] 0.0651% [at 18.6 µM] | fluorescence, % of fluorescent control [19] -0.0121% [at 18.6 µM] | Potency [15] | Potency [16]

O=C(O)[C@@H]1CSCN1
inactive: Potency [1] | Potency [2] | Potency [3] | Potency [4] | Potency [17] | outcome [5] | outcome [6] | outcome [7] | outcome [18] | outcome [8] | outcome [9] | outcome [11] | outcome [12] | outcome [13] | outcome [14] | outcome [19] | Potency [15] | Potency [16]

Cc1nc(-c2ccccn2)ncc1C(=O)Nn1cc(C)c2cc(F)ccc21
inactive: Potency [1] | Potency [2] | Potency [4] | Potency [17] | outcome [6] | outcome [7] | outcome [18] | outcome [8] | outcome [10] | outcome [11] | outcome [12] | outcome [13] | outcome [14] | outcome [19] | Potency [15] | Potency [16]

O=C1CCCCC1C1CCCCC1 (stereo unspecified)
inactive: Potency [1] | Potency [2] | Potency [3] | Potency [4] | outcome [5] | outcome [6] | outcome [7] | outcome [18] | outcome [8] | outcome [11] | outcome [12] | outcome [13] | outcome [14] | outcome [19] | Potency [15] | Potency [16]

CCC/C=C/CO
inactive: Potency [1] | Potency [2] | Potency [3] | Potency [4] | outcome [5] | outcome [6] | outcome [7] | outcome [8] | outcome [9] | outcome [11] | outcome [12] | outcome [13] | outcome [14] | Potency [15]

Cc1ccc(C)c(N)c1
inactive: Potency [1] | Potency [2] | Potency [4] | outcome [5] | outcome [6] | outcome [7] | outcome [18] | outcome [8] | outcome [10] | outcome [11] | outcome [12] | outcome [13] | outcome [14] | outcome [19] | Potency [15] | Potency [16]

N#Cc1ccc(C(c2ccc(C#N)cc2)n2cncn2)cc1
inactive: Potency [1] | Potency [3] | Potency [4] | Potency [17] | outcome [5] | outcome [6] | outcome [18] | outcome [8] | outcome [9] | outcome [11] | outcome [12] | outcome [13] | outcome [14] | outcome [19] | Potency [15] | Potency [16]

CCCCN1C[C@H](O)[C@@H](O)[C@H](O)[C@H]1CO
inactive: Potency [1] | Potency [3] | Potency [4] | outcome [5] | outcome [6] | outcome [7] | outcome [18] | outcome [8] | outcome [9] | outcome [10] | outcome [11] | outcome [12] | outcome [13] | outcome [14] | Potency [15] | Potency [16]

CC1=C(CC(=O)O)c2cc(F)ccc2/C1=C\c1ccc(S(C)(=O)=O)cc1
inactive: Potency [1] | Potency [3] | Potency [4] | outcome [5] | outcome [6] | outcome [7] | outcome [18] | outcome [8] | outcome [9] | outcome [10] | outcome [11] | outcome [12] | outcome [13] | outcome [14] | outcome [19]

CCN(CC)CCOc1ccc(Cc2ccccc2)cc1
inactive: Potency [1] | Potency [3] | Potency [4] | outcome [6] | outcome [18] | outcome [8] | outcome [9] | outcome [10] | outcome [11] | outcome [12] | outcome [13] | outcome [14] | outcome [19]

O=CCCc1ccccc1
inactive: Potency [1] | Potency [3] | Potency [4] | outcome [5] | outcome [6] | outcome [18] | outcome [8] | outcome [9] | outcome [10] | outcome [11] | outcome [12] | outcome [13] | outcome [14] | outcome [19]
